{"source": "PubChem BioAssay (NCI)", "note": "This is part of a sample that, as a whole, favours compounds with a hit. Of some 83,000 tested, about 20% had one in any assay.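 The test compound was applied at a single concentration to cells in 96-well plates for 48 hours, and percent growth was recorded.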 Unmarked numbers belong to inactive results. Activity calls are given as the source filed them. How the source made its calls: active means growth percent below 10; inactive means the rest.", "data": [{"tested_on": "UACC-62 melanoma", "test": "NCI-60 one-dose screen, 48 h (100 = growth as untreated, 0 = no growth, -100 = all killed)", "conditions": "10 µM unless noted", "values": [{"smiles": "O=C(/C=C/Nc1ccc2oc(=O)ccc2c1)c1cc2cc(Br)ccc2oc1=O", "growth": "97.5%"}, {"smiles": "CC1(c2cc3cc(Cl)ccc3oc2=O)NC(=O)c2c(/C=C/C(=O)OC3CC4CCC3(C)C4(C)C)cccc2N1", "note": "(configuration not stated)", "growth": "62.6%"}, {"smiles": "COc1ccc(-c2ccnc(SCc3cc4ccccc4[nH]c3=O)n2)cc1OC", "growth": "1.83% (active)"}, {"smiles": "CC12CC[C@@H]3[C@]4(C)COC(c5cn[nH]c5-c5cccc(Br)c5)O[C@@H]4CC[C@@]3(C)[C@@H]1CC(C1=CCOC1=O)O2", "note": "(some centres not stated)", "growth": "20.9%"}, {"smiles": "O=C(c1ccc(OCCN2CCOCC2)cc1)C1[C@H](c2ccc(Cl)cc2)[C@@H](c2ccccc2)NC12C(=O)Nc1ccc(Br)cc12", "note": "(some centres not stated)", "growth": "38.5%"}, {"smiles": "COc1ccc2c(c1)c(/C=N/Nc1ccc3ccccc3n1)cn2C", "growth": "20.6%"}, {"smiles": "CN(C)CCOc1ccc(C(=O)C2[C@H](c3ccc(Cl)cc3)[C@@H](c3ccccc3)NC23C(=O)Nc2ccc(Br)cc23)cc1", "note": "(some centres not stated)", "growth": "43.3%"}, {"smiles": "O=c1[nH]c2ccc(Cl)cc2cc1CSc1nccc(-c2ccc(Cl)cc2)n1", "growth": "31.8%"}, {"smiles": "COc1cccc(/C=C/c2nc3ccccc3c(=O)n2CC(=O)Nc2ccc(Cl)cc2)c1", "growth": "95.1%"}, {"smiles": "CCCSc1nc(Nc2ccc(S(N)(=O)=O)cc2)c(C#N)c(-c2cc(OC)c(OC)c(OC)c2)n1", "growth": "21%"}, {"smiles": "CC(/C=C1\\SC(=S)N(CCCC(=O)NC(CC(C)C)C(=O)O)C1=O)=C\\c1ccccc1", "note": "(configuration not stated)", "growth": "76%"}, {"smiles": "COc1ccc(/C=C/c2nc3ccccc3c(=O)n2CC(=O)Nc2ccc(Cl)cc2)cc1", "growth": "73.3%"}]}]}
